# Results: PubChem BioAssay AID1159580 (chemical genetic matrix, 2015)
# Hit rate of the full screen: of about 5,500 compounds, about 2,000 (36%) were called active. Not shown: some 18% with an inconclusive outcome. The list shows a part of the results. Values without a mark were called inactive. Cut-off read from the data, not from the text of the source: active = normalized growth mostly below about 0.91 (no sharp cut-off); inconclusive = no clear call, values can overlap the other calls; inactive = mostly above about 0.92.
# Test: chemical genetic growth profiling, strain panel (AID 1159580);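 note: tested at 20 µM; growth read once vehicle control cultures reached saturation at 30 °C; 1 = growth at the plate median or of vehicle wells; lower values mean less growth of the strain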
# Conditions: growth OD
structure (smiles),measurement,setting,value
Nc1cc(-c2ccncc2)c[nH]c1=O,normalized growth,"S. cerevisiae deletion strains, locus YJR043C, strain POL32, stronger effect = lower value",0.89
same,normalized growth,"S. cerevisiae deletion strains, locus YJR066W, strain TOR1, stronger effect = lower value",0.973
same,normalized growth,"S. cerevisiae deletion strains, locus YJR075W, strain HOC1, stronger effect = lower value",0.942
same,normalized growth,"S. cerevisiae deletion strains, locus YKL009W, strain mrt4, stronger effect = lower value",0.977
same,normalized growth,"S. cerevisiae deletion strains, locus YKL068W, stronger effect = lower value",0.977
same,normalized growth,"S. cerevisiae deletion strains, locus YKL085W, strain MDH1 (second series), stronger effect = lower value",0.989
same,normalized growth,"S. cerevisiae deletion strains, locus YKL085W, strain MDH1, stronger effect = lower value",0.989
same,normalized growth,"S. cerevisiae deletion strains, locus YKL160W, strain elf1, stronger effect = lower value",0.689 (active)
same,normalized growth,"S. cerevisiae deletion strains, locus YKL190W, strain CNB1, stronger effect = lower value",0.974
same,normalized growth,"S. cerevisiae deletion strains, locus YKR001C, strain vps1, stronger effect = lower value",0.765 (active)
same,normalized growth,"S. cerevisiae deletion strains, locus YKR026C, strain gcn3, stronger effect = lower value",0.947
same,normalized growth,"S. cerevisiae deletion strains, locus YKR091W, strain srl3, stronger effect = lower value",0.976
same,normalized growth,"S. cerevisiae deletion strains, locus YLL001W, strain dnm1, stronger effect = lower value",0.687 (active)
same,normalized growth,"S. cerevisiae deletion strains, locus YLL026W, stronger effect = lower value",0.826 (active)
same,normalized growth,"S. cerevisiae deletion strains, locus YLL041C, strain sdh2, stronger effect = lower value",0.933
same,normalized growth,"S. cerevisiae deletion strains, locus YLR027C, strain aat2, stronger effect = lower value",0.831 (active)
same,normalized growth,"S. cerevisiae deletion strains, locus YLR039C, strain RIC1, stronger effect = lower value",0.981
same,normalized growth,"S. cerevisiae deletion strains, locus YLR058C, strain SHM2, stronger effect = lower value",0.975
same,normalized growth,"S. cerevisiae deletion strains, locus YLR102C, strain apc9, stronger effect = lower value",0.983
same,normalized growth,"S. cerevisiae deletion strains, locus YLR113W, strain HOG1, stronger effect = lower value",1.02
same,normalized growth,"S. cerevisiae deletion strains, locus YLR221C, strain rsa3, stronger effect = lower value",0.778 (active)
same,normalized growth,"S. cerevisiae deletion strains, locus YLR258W, strain gsy2, stronger effect = lower value",0.673 (active)
same,normalized growth,"S. cerevisiae deletion strains, locus YLR262C, strain YPT6 (second series), stronger effect = lower value",1.01
same,normalized growth,"S. cerevisiae deletion strains, locus YLR262C, strain YPT6, stronger effect = lower value",0.978
same,normalized growth,"S. cerevisiae deletion strains, locus YLR268W, strain sec22, stronger effect = lower value",0.908
same,normalized growth,"S. cerevisiae deletion strains, locus YLR320W, strain mms22, stronger effect = lower value",0.273 (active)
same,normalized growth,"S. cerevisiae deletion strains, locus YLR330W, strain CHS5, stronger effect = lower value",0.878 (active)
same,normalized growth,"S. cerevisiae deletion strains, locus YLR342W, strain FKS1 (second series), stronger effect = lower value",0.87
same,normalized growth,"S. cerevisiae deletion strains, locus YLR342W, strain FKS1, stronger effect = lower value",0.952
same,normalized growth,"S. cerevisiae deletion strains, locus YLR357W, strain rsc2, stronger effect = lower value",0.972
same,normalized growth,"S. cerevisiae deletion strains, locus YLR370C, strain arc18, stronger effect = lower value",0.514 (active)
same,normalized growth,"S. cerevisiae deletion strains, locus YLR384C, strain iki3, stronger effect = lower value",0.966
same,normalized growth,"S. cerevisiae deletion strains, locus YLR418C, strain cdc73, stronger effect = lower value",0.882
same,normalized growth,"S. cerevisiae deletion strains, locus YML016C, strain PPZ1, stronger effect = lower value",0.899 (active)
same,normalized growth,"S. cerevisiae deletion strains, locus YML032C, strain rad52, stronger effect = lower value",0.986
same,normalized growth,"S. cerevisiae deletion strains, locus YML120C, strain ndi1, stronger effect = lower value",0.979
same,normalized growth,"S. cerevisiae deletion strains, locus YML124C, strain tub3, stronger effect = lower value",0.971
same,normalized growth,"S. cerevisiae deletion strains, locus YMR058W, strain fet3, stronger effect = lower value",0.871 (active)
same,normalized growth,"S. cerevisiae deletion strains, locus YMR078C, strain ctf18, stronger effect = lower value",0.949
same,normalized growth,"S. cerevisiae deletion strains, locus YMR125W, strain sto1, stronger effect = lower value",0.955
same,normalized growth,"S. cerevisiae deletion strains, locus YMR129W, stronger effect = lower value",0.955
same,normalized growth,"S. cerevisiae deletion strains, locus YMR205C, strain PFK2, stronger effect = lower value",0.559 (active)
same,normalized growth,"S. cerevisiae deletion strains, locus YMR223W, strain ubp8, stronger effect = lower value",0.848 (active)
same,normalized growth,"S. cerevisiae deletion strains, locus YMR231W, strain pep5, stronger effect = lower value",0.965
same,normalized growth,"S. cerevisiae deletion strains, locus YMR263W, strain SAP30, stronger effect = lower value",0.977
same,normalized growth,"S. cerevisiae deletion strains, locus YMR307W, strain GAS1, stronger effect = lower value",0.937
same,normalized growth,"S. cerevisiae deletion strains, locus YNL067W, strain RPL9B, stronger effect = lower value",0.888
same,normalized growth,"S. cerevisiae deletion strains, locus YNL071W, strain lat1, stronger effect = lower value",0.39 (active)
same,normalized growth,"S. cerevisiae deletion strains, locus YNL183C, strain NPR1, stronger effect = lower value",0.977
same,normalized growth,"S. cerevisiae deletion strains, locus YNL209W, strain ssb2, stronger effect = lower value",0.914 (active)
same,normalized growth,"S. cerevisiae deletion strains, locus YNL233W, strain BNI4, stronger effect = lower value",0.82 (active)
same,normalized growth,"S. cerevisiae deletion strains, locus YNL248C, strain rpa49, stronger effect = lower value",0.517 (active)
same,normalized growth,"S. cerevisiae deletion strains, locus YNL250W, strain rad50, stronger effect = lower value",0.963
same,normalized growth,"S. cerevisiae deletion strains, locus YNL271C, strain bni1, stronger effect = lower value",0.989
same,normalized growth,"S. cerevisiae deletion strains, locus YNL298W, strain CLA4, stronger effect = lower value",0.988
same,normalized growth,"S. cerevisiae deletion strains, locus YNL307C, strain MCK1, stronger effect = lower value",0.163 (active)
same,normalized growth,"S. cerevisiae deletion strains, locus YNL322C, strain KRE1 (second series), stronger effect = lower value",0.907
same,normalized growth,"S. cerevisiae deletion strains, locus YNR049C, strain mso1, stronger effect = lower value",0.889 (active)
same,normalized growth,"S. cerevisiae deletion strains, locus YNR052C, strain pop2, stronger effect = lower value",0.994
same,normalized growth,"S. cerevisiae deletion strains, locus YOL006C, strain TOP1, stronger effect = lower value",0.573
same,normalized growth,"S. cerevisiae deletion strains, locus YOL012C, strain htz1",0.865
same,normalized growth,"S. cerevisiae deletion strains, locus YOL147C, strain pex11, stronger effect = lower value",0.979
same,normalized growth,"S. cerevisiae deletion strains, locus YOR001W, strain rrp6, stronger effect = lower value",0.967
same,normalized growth,"S. cerevisiae deletion strains, locus YOR061W, strain CKA2, stronger effect = lower value",0.887 (active)
same,normalized growth,"S. cerevisiae deletion strains, locus YOR069W, strain VPS5, stronger effect = lower value",0.967
same,normalized growth,"S. cerevisiae deletion strains, locus YOR070C, strain gyp1, stronger effect = lower value",0.814 (active)
same,normalized growth,"S. cerevisiae deletion strains, locus YOR080W, strain dia2, stronger effect = lower value",0.965
same,normalized growth,"S. cerevisiae deletion strains, locus YOR083W, strain WHI5, stronger effect = lower value",0.858 (active)
same,normalized growth,"S. cerevisiae deletion strains, locus YOR106W, strain vam3, stronger effect = lower value",0.587 (active)
same,normalized growth,"S. cerevisiae deletion strains, locus YOR136W, strain idh2, stronger effect = lower value",0.899 (active)
same,normalized growth,"S. cerevisiae deletion strains, locus YOR144C, strain elg1, stronger effect = lower value",0.986
same,normalized growth,"S. cerevisiae deletion strains, locus YOR184W, strain ser1, stronger effect = lower value",0.893
same,normalized growth,"S. cerevisiae deletion strains, locus YOR231W, strain MKK1, stronger effect = lower value",1.01
same,normalized growth,"S. cerevisiae deletion strains, locus YOR265W, strain rbl2, stronger effect = lower value",0.768 (active)
same,normalized growth,"S. cerevisiae deletion strains, locus YOR270C, strain vph1, stronger effect = lower value",0.451 (active)
same,normalized growth,"S. cerevisiae deletion strains, locus YOR290C, strain snf2, stronger effect = lower value",0.91
same,normalized growth,"S. cerevisiae deletion strains, locus YOR316C, strain cot1, stronger effect = lower value",0.98
same,normalized growth,"S. cerevisiae deletion strains, locus YPL051W, strain arl3, stronger effect = lower value",0.792 (active)
same,normalized growth,"S. cerevisiae deletion strains, locus YPL078C, strain atp4, stronger effect = lower value",0.973
same,normalized growth,"S. cerevisiae deletion strains, locus YPL106C, strain sse1, stronger effect = lower value",0.555 (active)
same,normalized growth,"S. cerevisiae deletion strains, locus YPL240C, strain hsp82, stronger effect = lower value",0.839 (active)
same,normalized growth,"S. cerevisiae deletion strains, locus YPL241C, strain CIN2, stronger effect = lower value",0.993
same,normalized growth,"S. cerevisiae deletion strains, locus YPL256C, strain CLN2, stronger effect = lower value",1.08
same,normalized growth,"S. cerevisiae deletion strains, locus YPR119W, strain clb2, stronger effect = lower value",0.987
same,normalized growth,"S. cerevisiae deletion strains, locus YPR141C, strain kar3, stronger effect = lower value",0.972
same,normalized growth,"S. cerevisiae deletion strains, locus YPR163C, strain tif3, stronger effect = lower value",0.603 (active)
same,normalized growth,"S. cerevisiae deletion strains, locus YPR167C, strain met16, stronger effect = lower value",0.928
same,normalized growth,"S. cerevisiae deletion strains, strain wtn01, stronger effect = lower value",0.848 (active)
same,normalized growth,"S. cerevisiae strains, strain wild type, stronger effect = lower value",0.958
